# Assay outcomes from PubChem.
# Shown are actives, neighbours in structure and some others; about 2.9% of the full set was active somewhere.
# S1P3 antag: S1P3 (human) receptor antagonism; Q99500; CHO S1P3 NFAT-BLA reporter, FRET fluorescence, antagonist mode; inhibition, % at 4.98 µM; actives 0.27% (n = 170,000);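 active = inhibition above the plate cutoff, the mean inhibition of test wells on that plate plus 3 SD, cut at about 28% in these data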;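 note: cells challenged with S1P at its EC80 of 0.8 µM; blue over green emission ratio from cleaved BLA substrate after 4 h stimulation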
# Target sequence (Q99500 whole entry, looked up): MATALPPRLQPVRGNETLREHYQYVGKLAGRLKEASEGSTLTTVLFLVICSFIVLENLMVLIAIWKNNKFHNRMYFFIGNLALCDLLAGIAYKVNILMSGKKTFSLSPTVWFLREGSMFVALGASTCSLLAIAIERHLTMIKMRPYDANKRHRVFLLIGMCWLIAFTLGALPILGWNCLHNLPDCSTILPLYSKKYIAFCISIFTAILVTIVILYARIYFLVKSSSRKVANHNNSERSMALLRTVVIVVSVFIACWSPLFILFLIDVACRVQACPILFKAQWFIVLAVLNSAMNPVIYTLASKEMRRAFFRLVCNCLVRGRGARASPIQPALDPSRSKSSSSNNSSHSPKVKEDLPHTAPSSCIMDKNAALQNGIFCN
# S1P4 antag: human S1P4 receptor antagonism. O95977. S1P4-expressing cells, antagonist mode, reporter read-out. inhibition, % at 4.98 µM. actives 0.26% (n = 220,000); in the data active = inhibition above about 29%
# S1P4 ag: activates the human S1P4 receptor; O95977; S1P4-expressing cell line, agonist reporter assay; activation, % at 4.98 µM; actives 0.35% (n = 220,000); in the data active = activation above about 11%
# HSF1 activator: increases HSF-1 driven luciferase reporter signal; NIH3T3-HGL HSF-1 luciferase reporter, MG132, 8 h; 100% = twice DMSO control signal; actives 1.7% (n = 300,000); AID 504408; activation, % at 9 µM;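 active = mean replicate activation of at least 50% with a set share of replicates each reaching 50%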
# Hsp70 activator: Hsp70 transcriptional activation, primary screen | HeLa Hsp70 promoter luciferase reporter, luminescence; scaled: vehicle 0, proteasome-inhibitor control 100% | activation, % at 10 µM | actives 0.04% (n = 200,000) | AID 1203;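 active = activation above the mean across all tested compounds plus 3 SD, cutoff set per campaign, cut at about 5.5% in these data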
# HSF1 inhib: HSF1 inhibition | NIH3T3-HGL HSE-luciferase, MG132-induced, luminescence 8 h; active compounds read low | activity change, negative = inhibition, % at 7.5 µM (by protocol) | actives 0.77% (n = 300,000) | AID 2098;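 active = more than half of replicate wells show activity change below -50%, luminescence cut by over half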;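 note: luciferase reports HSF-1 transcriptional activity via heat shock element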
# Hits are given with their value; n = inactive; u = inconclusive; x = not tested or not shown.
SMILES,S1P3 antag,S1P4 antag,S1P4 ag,HSF1 activator,Hsp70 activator,HSF1 inhib
Cc1cc(C)c(C#N)c(SCc2nc3ccccc3[nH]2)n1,x,n,n,59.9,n,n
Fc1ccc(OCc2nnc(-c3ccccc3Br)o2)c(Cl)c1,x,x,x,68,x,n
Cc1ccc2[nH]c(=O)c(CN(Cc3ccco3)S(=O)(=O)c3c(C)ccc4nsnc34)cc2c1,n,n,n,n,n,n
Cc1ccc2c(c1)c(C1=c3ccccc3=NC1=O)c(O)n2C,x,x,x,195,x,n
O=C1CN(C(=O)CNCc2cccc(Cl)c2)c2ccccc2N1,n,n,n,n,x,n
O=C(Nc1ccc2cn[nH]c2c1)c1ccccc1F,n,n,n,n,n,n
COc1ccc(-c2[nH]n(-c3ccc([N+](=O)[O-])cc3)c(=O)c2C=NCc2ccccc2)cc1,n,n,n,n,n,n
NC(=O)c1c[nH]c2ccccc12,n,n,n,n,n,n
CCOc1cccc2cc(C(N)=O)c(=N)oc12,n,n,n,x,x,x
O=C1c2cccc3c(N4CCCCC4)ccc(c23)C(=O)N1c1ccccn1,n,n,n,n,n,n
CC1CCN(CC(=O)Nc2ccc(Cl)cc2[N+](=O)[O-])CC1,n,n,n,n,n,n
Cc1[nH]n(-c2ccccc2)c(=O)c1/C=N/N1C(=O)c2ccc3c4c(ccc(c24)C1=O)CC3,n,n,n,74.9,n,n
COc1ccccc1C(=O)Nc1cc(Cl)ccc1O,x,n,n,65,n,n
CC1=NNC(=O)/C1=C\c1cn(-c2ccccc2)nc1-c1cccs1,n,n,n,n,n,n
O=[N+]([O-])c1ccccc1/C=N\Nc1nccs1,x,x,x,77.9,x,n
Cc1ccc(C(=O)/C=C/NNC(=O)c2ccccc2O)cc1,x,x,x,53,x,n
Nc1nc(Nc2ccccc2Br)nc(C(F)(F)F)n1,n,n,n,n,n,n
CN(NC1OC(=O)c2ccccc21)c1ccc(Cl)cc1[N+](=O)[O-] (stereo not given),n,n,n,n,x,n
COc1ccc2cc(C(=O)NCc3ccco3)c(=Nc3ccc(C(=O)O)cc3)oc2c1,n,n,n,n,n,-63
CCCNc1nc(C)cc(-c2cc(C(=O)NC3CCCC3)on2)n1,x,x,x,n,x,n
CCOc1ccc(S(=O)(=O)NCc2ccc3c(c2)OCO3)cc1,x,x,x,n,x,n
COc1ccc(Br)cc1S(=O)(=O)Nc1ncccc1C,n,n,n,n,n,-88
COc1cc(NS(=O)(=O)c2ccc(C)cc2)c2ncccc2c1,n,n,n,n,n,-80.8
O=C(COc1ccc(Cl)cc1)Nc1ccc2oc(-c3ccncc3)nc2c1,n,n,n,n,n,n
CC(CCc1ccccc1)NC(=O)CN1CCc2ccccc2C1 (stereo not given),n,n,n,94,n,n
SMILES,S1P3 antag,S1P4 antag,S1P4 ag,HSF1 activator,Hsp70 activator,HSF1 inhib
Cc1ccc(-c2ccc(=O)n(CC(=O)N3CCN(c4cc(Cl)ccc4C)CC3)n2)cc1,x,n,n,n,n,n
Cc1ccc(CN2CCN(CC(=O)N=Nc3c(O)[nH]c4ccccc34)CC2)cc1,n,n,n,n,n,n
Cc1ccc(S(=O)(=O)N/N=c2\oc3ccccc3cc2C(=O)Nc2cccc(C)c2)cc1,n,n,n,58,n,n
Cc1ccc(-n2cc(CN3CCN(Cc4nccn4C)CC3)c(-c3ccc(F)cc3)n2)cc1,n,n,n,55,n,n
COc1ccc(CNC(=O)CN2C(=O)c3ccc([N+](=O)[O-])cc3C2=O)cc1,x,x,x,n,x,n
Nc1nc(F)nc2c1ncn2[C@@H]1O[C@H](CO)[C@@H](O)[C@@H]1O,n,n,n,n,n,n
O=C(Nc1ncc(Cc2ccccc2)s1)c1cccs1,n,n,n,54.7,n,n
C/C(CC(=O)Nc1ccc(C)c(Cl)c1)=N\NC(=O)Cc1cnc(N)s1,n,n,n,61.1,n,n
c1ccn2c(SCc3ccc4c(c3)OCO4)nnc2c1,n,n,n,n,n,-65
O=C(Cc1ccc(Br)cc1)NCc1ccccc1,x,x,x,u,x,n
CSc1nc(-c2ccc(N(C)C)cc2)c(C#N)c(=O)n1C,n,n,n,n,n,n
COC(=O)C1=C(C)N=C2SCCC(=O)N2C1c1ccc(OC(=O)c2ccco2)cc1 (stereo not given),x,n,n,n,n,n
O=C(/C=C/c1ccccc1Cl)c1ccc(O)cc1,n,n,n,n,x,n
O=c1[nH]c2ccccc2nc1-c1ccc(Cl)cc1,n,n,n,59.1,x,n
O=C(NNS(=O)(=O)c1ccccc1[N+](=O)[O-])c1cccc([N+](=O)[O-])c1,n,n,n,n,n,n
CCOc1ccc(NC(=O)c2cn(-c3ccc(OCC)cc3)c(=O)c3cc(OC)c(OC)cc23)cc1,x,n,n,n,n,n
CCOc1ccc(OCCOCCOc2c(Cl)cccc2Cl)cc1,x,n,n,n,n,n
O=[N+]([O-])c1ccc(-c2csc(Nc3ccccc3)[n+]2Cc2ccccc2)cc1,n,n,n,84.1,n,n
COc1ccccc1C(=O)NCC(=O)N/N=C/c1ccc2c(c1)OCO2,x,x,x,n,x,-73
COc1ccc(C(=O)Nn2c(SCC(=O)N3CCC(C)CC3)nc3ccccc3c2=O)cc1,x,n,n,n,n,-66
Cc1ccc(/C=N/NC(=O)CNC(=O)Cc2ccccc2)o1,n,n,n,n,n,n
O=C(CCNc1ccc(Br)cc1)c1cccc([N+](=O)[O-])c1,n,n,n,65.6,n,n
CN(C)CCCOc1nc2c(c(=O)n(C)c(=O)n2C)n1C,x,n,n,n,n,n
COc1cccc(NC(=O)c2nnn(Cc3ccc(Br)cc3F)c2N)c1,n,n,n,70,n,n
CCCn1c(=O)c(-c2nc3ccccc3[nH]2)c(O)c2ccccc21,n,n,n,n,n,n
SMILES,S1P3 antag,S1P4 antag,S1P4 ag,HSF1 activator,Hsp70 activator,HSF1 inhib
CN(C)c1ccc2c3c(ccc(N(C)C)c13)COC2,n,n,n,n,n,n
CC(/C=C1\SC(=O)N(CCCC(=O)O)C1=O)=C\c1ccccc1,n,n,n,n,n,-73
CCOC(=O)C1C(=O)OC(C)(C)C1C(C)C(=O)c1ccc(C)cc1 (stereo not given),x,n,n,n,n,-52
CCOC(=O)C1=NOC2C3CC(C12)C1C(=O)N(CCc2ccc(OC)c(OC)c2)C(=O)C31 (stereo not given),n,n,n,n,x,-71
Clc1ccc(-n2cc(COCc3ccccc3)nn2)cc1,n,n,n,61.3,n,n
Cc1ccc(N=C2C(=O)Nc3ccccc32)cc1C,x,x,x,51,x,n
O=C(N/N=C/c1ccc(N2CCCCC2)o1)c1ccccc1[N+](=O)[O-],n,n,n,n,n,n
CN(C)Cc1c(C(=O)N/N=C/c2ccncc2)nnn1-c1nonc1N,x,x,x,n,x,n
Nn1cnnc1N/N=C/c1cc(Br)cc(Br)c1O,x,n,n,n,n,n
